This note sets out measurements from ChEMBL document CHEMBL1201862, “PubChem BioAssay data set” (2004).

Among all 51,000 sequences or so, about 3,800 (7.5%) were called active. Cut-off read from the data, not from the text of the source: active = GI50 up to about 1.1 µM and inactive = higher. The sample as a whole holds a higher share of actives than the screen did. Measured potencies and affinities stand elsewhere.

This test concerns A498.
“mu-(1,7-nanodiamine-N,N')bis-(cis-aminedichloroplatimum (II)), CHEMBL2146215” showed a GI50 of 66.5 µM.

In the case of “[Bis(aminomethyl)pentamethylenesilane]dichloropaltinum(II), CHEMBL2146202”, the GI50 was 0.279 µM.

As for “[Bis(aminomethyl)dimethylsilane]tetrachloroplatinum(IV), CHEMBL2146190”, it took 15.5 µM to inhibit growth by half (GI50).

As to “[Bis(aminomethyl)pentamethylenesilane]tetrachloropaltinum(IV), CHEMBL2146204”, the GI50 turned out to be 0.132 µM.

For the substance “[Bis(aminomethyl)tetramethylenesilane]dichloropaltinum(II), CHEMBL2146205”, the GI50 stood at 32.8 µM.

As to “[Bis(aminomethyl)tetramethylenesilane]tetrachloropaltinum(IV), CHEMBL2146189”, it took 1.64 µM to inhibit growth by half (GI50).

The substance CISPLATIN, CHEMBL11359 came in with a GI50 of 8.24 µM.
